This is an account of results in PubChem BioAssay (NCI).

Assay in all cases: NCI-60 one-dose screen, 48 h (100 = growth as untreated, 0 = no growth, -100 = all killed)
One test relates to SK-MEL-2 melanoma. The note with it: 10 µM.
In a further test the test system is EKVX NSCLC. Conditions: 10 µM unless noted.
For the next test, the system named is SN12C renal. Conditions: 10 µM unless noted.
In the next test the test system is UO-31 renal. Conditions: 10 µM unless noted.
In a further test the test system is TK-10 renal. Conditions: 10 µM unless noted.
The test system of a further test is ACHN renal. The note with it: 10 µM unless noted.
A further test concerns A498 renal. Conditions: 10 µM unless noted.
In another test the test system is CCRF-CEM leukemia. The note with it: 10 µM unless noted.
The subject of a further test is MOLT-4 leukemia. The note with it: 10 µM unless noted.
A further test has as its system SR leukemia. The note with it: 10 µM unless noted.
Another test concerns RPMI-8226 leukemia. The note with it: 10 µM unless noted.
Another test has as its system OVCAR-8 ovarian. Conditions: 10 µM unless noted.
Another test relates to OVCAR-5 ovarian. Conditions: 10 µM unless noted.
In a further test the test system is OVCAR-4 ovarian. Conditions: 10 µM unless noted.
Another test relates to SK-OV-3 ovarian. The note with it: 10 µM unless noted.
The test system of a further test is IGROV1 ovarian. Conditions: 10 µM unless noted.
A further test concerns OVCAR-3 ovarian. Conditions: 10 µM unless noted.
The next test concerns HS 578T breast. Conditions: 10 µM.
For a further test, the system named is NCI/ADR-RES ovarian. Conditions: 10 µM unless noted.

Molecules are shown by their SMILES. The panel holds about 83,000 compounds, 20% with a hit somewhere; the sample as a whole holds those more often.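 Testing used 96-well plates and a 48-hour single-concentration exposure. Example: -40 means 40% of the starting cells died.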 Values without a mark were called inactive. Calls of active or inactive are those of the source. Rule for the calls: active = growth percent below 10; inactive = the rest.

With `NC(=O)c1n[nH]n2c1nc(=O)c1c3c(sc12)CCCC3`, the growth in the test on SK-MEL-2 melanoma is 106%; in the test on EKVX NSCLC it was 101%; in the test on SN12C renal it was 101%; in the test on UO-31 renal, 84.4%; with TK-10 renal it was 106%; in the test with ACHN renal, 111%. Moreover, the growth in the test on A498 renal is 115%; with CCRF-CEM leukemia it was 84.2%; in the test on MOLT-4 leukemia, 100%; with SR leukemia it was 101%; with RPMI-8226 leukemia it was 94.2%; in the test with OVCAR-8 ovarian, 101%. Also, the growth in the test with OVCAR-5 ovarian was 111%; in the test with OVCAR-4 ovarian it was 118%; with SK-OV-3 ovarian it was 105%; with IGROV1 ovarian, 104%; with OVCAR-3 ovarian it was 107%; in the test with HS 578T breast it was 110%. Further, the growth in the test with NCI/ADR-RES ovarian was 106%.

Take `CC[n+]1c(/C=C/C=C2\N(C)c3ccccc3C2(C)C)sc2ccccc21`: the growth with SK-MEL-2 melanoma is -16.2% (active); in the test on EKVX NSCLC, 10.9%; with SN12C renal, 5.6% (active); in the test on UO-31 renal, 12.6%; in the test with TK-10 renal, 21.5%; with ACHN renal it was 7.97% (active). Besides, the growth with A498 renal is 12.3%; in the test on CCRF-CEM leukemia it was 3.17% (active); in the test with MOLT-4 leukemia, -19.1% (active); in the test with SR leukemia, -5.33% (active); with RPMI-8226 leukemia, -31% (active); in the test on OVCAR-8 ovarian, 12.8%. In addition, the growth was 27.4% in the test with OVCAR-5 ovarian; 19.9% in the test on OVCAR-4 ovarian; -12.3% (active) in the test with SK-OV-3 ovarian; 32% in the test on IGROV1 ovarian; 8.88% (active) in the test with OVCAR-3 ovarian; 39.8% in the test with HS 578T breast. Besides, the growth in the test with NCI/ADR-RES ovarian was 30.4%.

As for `Cc1cc(N(CCNc2ccnc3cc(Cl)ccc23)Cc2ccc3c(c2)OCO3)nc(N2CCCC2)n1`, the growth with SK-MEL-2 melanoma was -39.9% (active); in the test on EKVX NSCLC, 35.8%; in the test with SN12C renal it was 27.9%; with UO-31 renal, -56.2% (active); in the test on TK-10 renal, -43.5% (active); in the test on ACHN renal, -49.1% (active). Also, the growth with A498 renal was -2.25% (active); with CCRF-CEM leukemia, -0.451% (active); in the test on MOLT-4 leukemia it was -17.7% (active); in the test on SR leukemia, -46.7% (active); in the test on RPMI-8226 leukemia it was -27.3% (active); in the test on OVCAR-8 ovarian, 7.4% (active). The growth is 20.6% in the test on OVCAR-5 ovarian; -44.9% (active) with OVCAR-4 ovarian; 40.9% in the test with SK-OV-3 ovarian; -14.4% (active) with IGROV1 ovarian; -30.7% (active) with OVCAR-3 ovarian; 6.29% (active) with HS 578T breast. Besides, the growth in the test on NCI/ADR-RES ovarian is 31.1%.

`Nc1nc(N)c2cc(CNc3ccc(C(=O)NC(CC(=O)O)C(=O)O)cc3)ccc2n1` (stereo not drawn): the growth with SK-MEL-2 melanoma was 72.3%; in the test with EKVX NSCLC, 43.2%; in the test on SN12C renal, 15.5%; in the test on UO-31 renal, 35.8%; in the test on TK-10 renal, 61.2%; with ACHN renal it was 25.9%. In addition, the growth with A498 renal is 19.1%; with CCRF-CEM leukemia it was 23%; in the test with MOLT-4 leukemia it was 32.8%; with SR leukemia, 13.8%; in the test on OVCAR-8 ovarian, -13.2% (active); in the test on OVCAR-5 ovarian, 30.1%. Moreover, the growth in the test with OVCAR-4 ovarian is 50.8%; in the test on SK-OV-3 ovarian, 47.4%; in the test with IGROV1 ovarian, 38.7%; in the test on OVCAR-3 ovarian it was 50.5%; in the test with HS 578T breast, -20.2% (active); with NCI/ADR-RES ovarian it was 17.3%.

As for `CC12O[C@H](C[C@@H](OC(=O)CCC(=O)O)[C@H]1O)n1c3ccccc3c3c4c(c5c6ccccc6n2c5c31)C(=O)NC4=O`, the growth is 23.3% in the test on SK-MEL-2 melanoma; 42.9% with EKVX NSCLC; 38.9% in the test on SN12C renal; -15.9% (active) in the test with UO-31 renal; 2.26% (active) in the test on TK-10 renal; 19.4% in the test on ACHN renal. Also, the growth in the test on A498 renal was -30.6% (active); in the test on CCRF-CEM leukemia, 7.97% (active); in the test on MOLT-4 leukemia, 5.17% (active); in the test with SR leukemia, 0.804% (active); in the test with RPMI-8226 leukemia, 58.7%; with OVCAR-8 ovarian it was 37.7%. In addition, the growth was 69.3% in the test on OVCAR-5 ovarian; 68% with OVCAR-4 ovarian; -8.63% (active) in the test on SK-OV-3 ovarian; 20.4% in the test with IGROV1 ovarian; 27.9% in the test with OVCAR-3 ovarian; 19.2% in the test with HS 578T breast. Moreover, the growth in the test on NCI/ADR-RES ovarian was 58.7%.

On to `N#Cc1cc2[nH]c3ccc(OC(F)(F)F)cc3c2oc1=O`, for which the growth is 66.5% in the test with SK-MEL-2 melanoma; 76.1% in the test on EKVX NSCLC; 95.9% in the test with SN12C renal; 59.1% with UO-31 renal; 132% with TK-10 renal; 84.4% in the test on ACHN renal. Also, the growth is 76.8% in the test with A498 renal; 90.4% with CCRF-CEM leukemia; 84.5% in the test on MOLT-4 leukemia; 26.2% in the test with SR leukemia; 89.1% in the test on RPMI-8226 leukemia; 86.8% with OVCAR-8 ovarian. Further, the growth in the test with OVCAR-5 ovarian is 118%; in the test on OVCAR-4 ovarian, 73.7%; in the test with SK-OV-3 ovarian, 62.5%; in the test with IGROV1 ovarian, 78.9%; in the test on OVCAR-3 ovarian, 67.1%; with HS 578T breast, 86.2%. The growth in the test with NCI/ADR-RES ovarian was 70.9%.
